{"source": "PubChem BioAssay AID624308", "about": "(National Center for Advancing Translational Sciences (NCATS), 2012)", "biological_target": "Peptidyl-prolyl cis-trans isomerase NIMA-interacting 1 (Homo sapiens) (UniProt Q13526)", "sequence (Q13526 whole entry, looked up)": "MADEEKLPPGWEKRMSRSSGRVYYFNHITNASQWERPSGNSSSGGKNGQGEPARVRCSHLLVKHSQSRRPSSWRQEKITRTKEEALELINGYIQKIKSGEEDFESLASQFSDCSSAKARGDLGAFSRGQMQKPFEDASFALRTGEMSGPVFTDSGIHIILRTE", "experiment": "qHTS Assay to Find Inhibitors of Pin1: Hit Validation", "conditions": "Pin1 FP peptide displacement, HiFluor488 probe", "from_the_text": "The unique chemical properties of Pro allow for the adoption of two completely distinct amide bond conformations (cis and trans). Peptidyl-prolyl cis/trans isomerases (PPIases) are evolutionary conserved enzymes that catalyze cis/trans isomerization of peptidyl-prolyl peptide bonds. Distinct from all other PPIases such as cyclophilins and FK506-binding proteins (FKBPs), Pin1 binds a subset of phos.Ser/Thr-Pro-containing proteins using its protein-targeting WW domain and isomerizes only specific phos.Ser/Thr-Pro bonds, which cannot be effectively catalyzed by other known PPIases. […] The goal of this screen is to find small-molecule inhibitors of Pin1 using a fluorescence polarization competition assay. […]\nPin1 (0.6 uM) was dispensed into black, solid 1536-well plates at 2 uL/well in 10 mM HEPES (pH 7.5), 10 mM NaCl, 0.01% Tween20, 1 mM DTT, and 1% glycerol. […] The plates were measured on a ViewLux plate reader for fluorescence polarization signal using a 480/20 nM nm excitation filter and 540/25 nM nm S and P emission filters with a 20 second exposure. The %Activity was determined from the corrected fluorescence polarization values. […] Concentration-response curves were fitted to the signals arising from the resulting fluorescence polarization. […] Keywords: Peptidyl prolyl isomerase, Pin1, fluorescence polarization, MLSMR, MLPCN, NIH Roadmap, qHTS, NCGC", "note": "Results filed as inconclusive are left out. The source made the active and inactive calls. Calls follow the shape of the dose curve; as a rule, active = well fitted inhibition curve with a large enough effect; inconclusive = small, poorly fitted or top-dose-only effect; inactive = flat fitted curve, though single readings scatter."}
{"smiles": "Cc1cc2c(C(C)C)c(O)c(O)c(C=O)c2c(O)c1-c1c(C)cc2c(C(C)C)c(O)c(O)c(C=O)c2c1O", "values": [{"measurement": "Potency", "value": "1.69 µM (active)"}]}
